Rows were chosen to be rich in hits. Some 4.9% of all compounds tested hit in one or more screens of this group.
UCHL1 block = human UCHL1 deubiquitinase inhibition; purified UCHL1, Ub-rhodamine cleavage fluorescence; inhibition, % at 20 µM; 47,000 tested, 0.2% active; AID 1645859
Target sequence (P09936 whole entry, looked up): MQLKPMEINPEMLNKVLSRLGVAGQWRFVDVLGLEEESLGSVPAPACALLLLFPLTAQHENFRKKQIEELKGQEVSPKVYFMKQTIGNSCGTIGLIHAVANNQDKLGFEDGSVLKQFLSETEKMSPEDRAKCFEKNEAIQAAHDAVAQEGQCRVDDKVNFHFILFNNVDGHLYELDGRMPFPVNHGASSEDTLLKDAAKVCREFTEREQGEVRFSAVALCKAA
OTUD3 inh = inhibitors of human OTUD3 deubiquitinase. purified OTUD3, Ub-rhodamine fluorescence, 2 h. inhibition, % at 25 µM. 47,000 tested, 0.7% active. AID 1645858. Q5T2D3
USP8 inh = inhibitors of human USP8 deubiquitinase; P40818; purified USP8, Ub-rhodamine cleavage fluorescence, 30 min; inhibition, % at 20 µM; 47,000 tested, 4.2% active
USP10 inh = blocks human USP10 ubiquitin-rhodamine cleavage; Q14694; purified USP10, Ub-rhodamine fluorescence, 60 min; inhibition, % at 20 µM; 47,000 tested, 1.1% active
USP7 inh = inhibitors of human USP7 deubiquitinase; Q93009; purified USP7, Ub-rhodamine cleavage fluorescence; inhibition, % at 20 µM; 47,000 tested, 0.3% active; AID 1645854
Numbers without * were called inactive. Cut-off read from the data, not from the text of the source: active = inhibition above about 30%; inactive = the rest.

What do the screens show for `Cc1nnc(-c2csc(S(=O)(=O)NC3CCCC3)c2)o1`?
UCHL1 block: 0.6; OTUD3 inh: -7.0; USP8 inh: 3.5; USP10 inh: 3.6; USP7 inh: 1.3

How did CCc1ccc(OC(C)C(=O)Nc2ccc3nsnc3c2)cc1 (stereo unspecified) do in these assays?
UCHL1 block: 6.3; OTUD3 inh: -5.5; USP8 inh: 66.3*; USP10 inh: 3.3; USP7 inh: -5.6

What do the screens show for `O=C(Cn1cc(-c2ccccc2)c2ncn(C3CC3)c(=O)c21)NCc1ccc2c(c1)OCO2`?
UCHL1 block: -0.6; OTUD3 inh: -3.2; USP8 inh: 41.0*; USP10 inh: -3.8; USP7 inh: -0.2

What do the screens show for `O=C(Cn1nnc2ccccc21)Nc1nc(-c2ccc3c(c2)CCN3C(=O)c2ccccc2F)cs1`?
UCHL1 block: 6.0; OTUD3 inh: 22.8; USP8 inh: 77.4*; USP10 inh: 50.2*; USP7 inh: 23.8

Results for COc1ccccc1-c1nc(-c2cn(-c3ccccc3)nn2)no1 ?
UCHL1 block: 3.7; OTUD3 inh: 11.8; USP8 inh: 14.1; USP10 inh: 3.6; USP7 inh: -3.5

Results for CCOc1ccc2c(c1)c(=O)c(C(=O)c1ccc(C)cc1)cn2CC(=O)Nc1ccc(OC)cc1 ?
UCHL1 block: -2.1; OTUD3 inh: -6.5; USP8 inh: -0.1; USP10 inh: 15.7; USP7 inh: 1.2

How did CCN(CC)c1nc(F)c2c(c1F)S(=O)(=O)CCN2Cc1cccnc1 do in these assays?
UCHL1 block: 3.6; OTUD3 inh: 13.0; USP8 inh: 89.9*; USP10 inh: -5.8; USP7 inh: -18.9

How did Cc1ccc2[nH]c3c(=O)n(CCc4ccccc4)cnc3c2c1 do in these assays?
UCHL1 block: 1.4; OTUD3 inh: -0.7; USP8 inh: 31.6*; USP10 inh: 12.3; USP7 inh: 6.3

Results for FC(F)(F)c1cnc(/C=C/Nc2cccc(Oc3ncc(C(F)(F)F)cc3Cl)c2)c(Cl)c1 ?
UCHL1 block: -3.4; OTUD3 inh: -13.8; USP8 inh: 74.5*; USP10 inh: -6.0; USP7 inh: 0.4

How did CC(=O)N1c2ccc(S(=O)(=O)N3CCC(C(=O)N4CCCC4)CC3)cc2CC1C (stereo unspecified) do in these assays?
UCHL1 block: -5.3; OTUD3 inh: -21.1; USP8 inh: -24.6; USP10 inh: -12.5; USP7 inh: -7.9

How did O=C(Nc1ncccc1O)C1CC(=O)N(c2ccc3c(c2)OCO3)C1 (stereo unspecified) do in these assays?
UCHL1 block: -1.8; OTUD3 inh: -5.2; USP8 inh: 55.1*; USP10 inh: -7.5; USP7 inh: -2.6

How did Cc1cc(NC(=O)c2cccc(F)c2)ccc1-n1cnnn1 do in these assays?
UCHL1 block: -0.2; OTUD3 inh: 0.0; USP8 inh: -2.4; USP10 inh: 3.8; USP7 inh: -0.5

Results for Cc1ccc(NC(=O)Nc2ccc(C)n(CC(=O)Nc3ccc(C)c(C)c3)c2=O)cc1 ?
UCHL1 block: 4.7; OTUD3 inh: -2.7; USP8 inh: 92.5*; USP10 inh: 65.9*; USP7 inh: 42.8*

Results for CCn1cc(S(=O)(=O)Nc2ncn(Cc3ccc(F)cc3)n2)cn1 ?
UCHL1 block: -0.7; OTUD3 inh: -0.6; USP8 inh: 2.7; USP10 inh: -0.2; USP7 inh: 2.3

What do the screens show for `O=C(N[C@@H](Cc1ccccc1)c1nc2ccccc2[nH]1)c1ccncc1`?
UCHL1 block: 3.5; OTUD3 inh: 5.0; USP8 inh: 9.5; USP10 inh: -2.0; USP7 inh: 0.7

Results for O=C(C1CCC1)N1CCC(CCOc2ccc(F)cc2)CC1 ?
UCHL1 block: 1.2; OTUD3 inh: -5.2; USP8 inh: -0.4; USP10 inh: 1.8; USP7 inh: -114.6

What do the screens show for `Cc1ccc(C(=O)N2CCc3cc(-c4csc(NC(=O)CN(C)C5CCCCC5)n4)ccc32)cc1`?
UCHL1 block: -3.2; OTUD3 inh: 6.5; USP8 inh: 58.0*; USP10 inh: -4.1; USP7 inh: -2.9

What do the screens show for `Clc1cccc(-n2cc(-c3noc(-c4ccncc4)n3)nn2)c1`?
UCHL1 block: -1.0; OTUD3 inh: -5.0; USP8 inh: -4.2; USP10 inh: -1.0; USP7 inh: 2.1

Results for Cc1nc(CNC(=O)C(C)Oc2ccccc2Cl)cs1 (stereo unspecified) ?
UCHL1 block: -0.4; OTUD3 inh: 7.5; USP8 inh: -0.1; USP10 inh: -1.9; USP7 inh: 1.6

How did O=C(COC(=O)c1ccc(Cl)cc1)Nc1ccc2[nH]c(=O)[nH]c2c1 do in these assays?
UCHL1 block: 3.7; OTUD3 inh: 16.3; USP8 inh: 34.1*; USP10 inh: 7.5; USP7 inh: 12.4

How did O=C(CCc1nnc2ccc(N3CCOCC3)nn12)NCCC1=CCCCC1 do in these assays?
UCHL1 block: 0.9; OTUD3 inh: -0.8; USP8 inh: 20.0; USP10 inh: 0.2; USP7 inh: -0.4

What do the screens show for `COc1cc2nc(CN3CCN(c4ccc(O)cc4)CC3)[nH]c(=O)c2cc1OC`?
UCHL1 block: 1.7; OTUD3 inh: -13.9; USP8 inh: 37.8*; USP10 inh: -2.4; USP7 inh: 3.0

Results for CCOC(=O)c1ccc(NC(=O)C2CCN(c3nccc4sccc34)CC2)cc1 ?
UCHL1 block: -1.2; OTUD3 inh: -16.2; USP8 inh: 53.7*; USP10 inh: 3.7; USP7 inh: -6.6

How did CCN(CC)c1ncnc2c1sc1nc(-c3ccccc3)c3c(c12)CCC3 do in these assays?
UCHL1 block: -6.3; OTUD3 inh: -29.7; USP8 inh: -19.7; USP10 inh: -8.7; USP7 inh: -3.8

How did CCOc1ccc2c(c1)c(=O)c(C(=O)c1ccccc1)cn2CC(=O)Nc1ccc2c(c1)OCCO2 do in these assays?
UCHL1 block: 6.2; OTUD3 inh: 12.5; USP8 inh: 94.8*; USP10 inh: 52.6*; USP7 inh: 8.1

How did CCn1cnc2c(-c3ccccc3)cn(CC(=O)NCc3ccc4c(c3)OCO4)c2c1=O do in these assays?
UCHL1 block: -1.2; OTUD3 inh: 6.8; USP8 inh: 14.3; USP10 inh: 11.3; USP7 inh: -3.1

What do the screens show for `Cc1cc(Nc2ncccc2C)nc(C2CCCN(S(C)(=O)=O)C2)n1` (stereo unspecified)?
UCHL1 block: 0.3; OTUD3 inh: 15.8; USP8 inh: 3.0; USP10 inh: 0.1; USP7 inh: 4.7

What do the screens show for `Cc1ccc(NC(=O)CC2=NS(=O)(=O)c3ccccc3N2)c(C)c1`?
UCHL1 block: 2.6; OTUD3 inh: -11.3; USP8 inh: -3.5; USP10 inh: -0.4; USP7 inh: 3.0

Compound activity: PubChem, Buhrlage Lab, Dana-Farber Cancer Institute and Novartis Institutes for BioMedical Research (Cambridge, Mass)
